Screening results (PubChem)
KDM5B inhibitor = inhibitors of human KDM5B histone demethylase; hit rate 2.6% among 220,000; KDM5B demethylase, FDH-coupled NADH fluorescence (FDH is formaldehyde dehydrogenase); AID 1347165; Potency, µM (titrated, usually from 57.7 µM), most hits filed as inhibitors; active = well fitted inhibition curve with a large enough effect; inconclusive = small, poorly fitted or top-dose-only effect; inactive = no such curve, though single readings can be large or run the other way; also: potency is read from the fitted curve at half-maximal effect; 0% is about no effect; nearly all actives have a fitted effect of over 70% in size
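Coupled FDH/NAD⁺ fluorescence readout. KDM5BΔAP 200 nM final; compound titration, 10 min RT preincubation; substrate mix 12.5 µM H3K4me3, 25 µM 2-OG, 50 µM Fe(II), 100 µM ascorbate, 0.25 mM NAD⁺, 0.25 U/mL FDH; ΔRFU over 30 min.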
IP6K1 inhibitor = IP6K1 kinase inhibition. IP6K1 kinase, ADP-Glo luminescence, 2 h; stronger effect = lower value. activity change, % (series mostly up to about 58 µM). hit rate 0.81% among 140,000; in the data active = activity change below about -25%; also: % is scaled to controls: 0 for no effect and ±100 for the full control effect
Target sequence (Q92551 whole entry, looked up): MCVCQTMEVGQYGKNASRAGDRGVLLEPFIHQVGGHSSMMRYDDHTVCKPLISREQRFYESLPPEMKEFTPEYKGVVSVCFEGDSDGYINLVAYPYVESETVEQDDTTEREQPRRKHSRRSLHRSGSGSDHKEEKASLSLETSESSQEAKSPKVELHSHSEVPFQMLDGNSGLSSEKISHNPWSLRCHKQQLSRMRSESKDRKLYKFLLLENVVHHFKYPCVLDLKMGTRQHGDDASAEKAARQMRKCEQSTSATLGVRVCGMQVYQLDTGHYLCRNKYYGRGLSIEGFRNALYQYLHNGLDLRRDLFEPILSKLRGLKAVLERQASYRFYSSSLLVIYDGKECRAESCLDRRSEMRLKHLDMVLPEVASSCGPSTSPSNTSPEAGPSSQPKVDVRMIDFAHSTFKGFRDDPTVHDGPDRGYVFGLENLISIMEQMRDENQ
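ADP-Glo luminescence measures ADP made by human IP6K1 during a 2 h RT reaction with ATP/IP6 (mix at 1.3 mM/130 uM); top library doses 57.5 and 19.1 uM final.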
Starred values were filed as active, the others as inactive; i = inactive; ? = inconclusive; / = not tested or not shown; ! = repeats disagree. In the library only some 2.8% were active in any assay of this set; here they are far more common.

SMILES	KDM5B inhibitor	IP6K1 inhibitor
Cc1ccc(C(=O)NCC(=O)N2CCN(c3ccccn3)CC2)cc1	28µM*	22
S=C(NCc1ccc(Cl)cc1)Nc1ccc(Br)cc1	i	/
CC1=C[C@@H](CN2CCN(c3ccccn3)CC2)[C@H](C(C)C)C[C@H]1Cc1nnc(-c2ccccc2)o1	28µM*	7
COc1ccc(C(O)Cn2ccn3nc(-c4ccc(C(C)C)cc4)cc3c2=O)cc1 (centres undefined)	i	0
CCC(CNC(=O)c1ccc(C(=O)OC)cc1)c1ccccc1 (centres undefined)	i	/
CC(=O)Nc1cccc(-c2nc(-c3c(C)noc3C)cc3c2cc(-c2ccccc2)n3C)c1	35µM*	-8
O=C(NC1CCN(c2nccc(Nc3ccccc3Cl)n2)CC1)c1ccc(F)cc1	/	-2
CC(C(=O)N1Cc2c(C(=O)NC3CC3)nn(C)c2C1)c1ccccc1 (centres undefined)	/	-2
Cc1ccc(-c2ccc(CCC(=O)N[C@@H]3CCOC[C@H]3OCC(=O)O)o2)cc1	28µM*	-9
CCn1nc(CC(C)C)cc1C(=O)N1C[C@@H](NC(C)=O)[C@H](C(C)C)C1	35µM*	-6
CC1(C(=O)NCC2CC2)CCc2cnc(Nc3ccccc3)nc21 (centres undefined)	i	8
CS(=O)(=O)c1ccc(-c2nc(C(=O)NCc3cccnc3)n3ccncc23)cc1	10µM*	19
O=C(c1nn(CC2CC2)c2c1CNCC2)N1CCC(Cc2ccccc2)CC1	/	-1
O=C(NCCn1ccn2nc(-c3ccc(F)cc3)cc2c1=O)c1n[nH]c2c1CCCC2	?	-2
CC(C)NC(=O)c1nc2cccnc2n(C2CCCC2)c1=O	/	11
COc1ccc(NS(=O)(=O)c2ccc3c(c2)[C@H]2C=CC[C@H]2[C@@H](c2ccc(C(=O)O)cc2)N3)cc1	?	-58*
COc1ccc(NC(=O)c2sc3nc4c(c(-c5ccco5)c3c2N)CCC4)cc1	i	/
COc1ccc(OC2CCN(C(C)=O)CC2)c(C(=O)NC(C)Cc2cccs2)c1 (centres undefined)	28µM*	6
CC(C)C(=O)Nc1ccc(OCC(F)(F)F)c(C#N)c1	i	/
Cc1ccc(NC(=O)CCNc2c(C)nc3cnccn23)c(F)c1	25µM*	15
COc1ccccc1-c1cc(NCc2ccncc2)c2onc(C)c2n1	28µM*	-20
O=C(NCC1CC1)C1(CCO)CCN(c2ncccn2)C1 (centres undefined)	/	2
CN1CCN(c2nc3ccccc3nc2C(C#N)C(=O)NCc2ccccc2)CC1 (centres undefined)	i	/
FC(F)(F)c1ccccc1CNCc1ccccc1Cl	i	/
O=C(Cc1ccc(F)cc1)Nc1cc(-c2ccncc2)nn1-c1ccccc1	/	-7
SMILES	KDM5B inhibitor	IP6K1 inhibitor
O=C(Cc1ccccc1)Nc1sc2c(c1C(=O)Nc1ccc(Cl)cc1)CCCC2	?	-30*
CNC(=O)c1cc(C2CC2)nc2onc(C3CCN([S+](=O)([O-])CCC(F)(F)F)C3)c12 (centres undefined)	/	9
CN(C)CCNC(=O)C1(C)CN(Cc2ccccc2)Cc2ccc(N3CCOCC3)nc21 (centres undefined)	35µM*	-2
O=C(CN1C(=O)NC(c2ccc(Cl)cc2)C2=C1COC2=O)Nc1cc(F)ccc1F (centres undefined)	i	0
CC(C)(C)c1cc(C(=O)N2CCN(c3ncccn3)CC2)nn2cccc12	i	9
CCOc1ccccc1CN1CCO[C@@H](COC)[C@@H]1c1ccccc1	/	3
Cc1nn2c(c1-c1ccccc1Oc1ccccc1)N(Cc1ccc(C(=O)O)s1)CCC2	?	8
Cn1ncc2c(C(=O)NCc3ccc(F)cc3)cc(-c3ccc(Cl)nc3)nc21	79µM*	-1
COc1ccc2c(c1)CN(CC1CC1)C(=O)CCN2CC(O)C(F)(F)F (centres undefined)	/	-10
Cc1ccc(-c2nc(SCC(=O)N3CCCC3c3ccc4c(c3)OCCCO4)n[nH]2)cc1 (centres undefined)	i	/
CCCc1noc(-c2cccn3c(CNC(=O)c4ccc(OC)cc4C)nnc23)n1	i	0
Cc1ccc2c(C(=O)N3CCN(C4CCCCC4)CC3)cc(NC(=O)C(C)C)cc2n1	11µM*	8
CCC(=O)N1CC(C(=O)N2CCN(c3ccccn3)CC2)C2(CCOCC2)C1 (centres undefined)	32µM*	-4
CCc1nc2c(c(-c3ccc(O)cc3)n1)CN(Cc1cccn1C)CC2	/	22
CC(=O)c1ccc(NC(=O)C2(c3ccc(C)cc3)CCCC2)cc1	i	/
CC1=C[C@@H](CN2CCOCC2)[C@H](C(C)C)C[C@H]1Cc1nnc(-c2ccc(N(C)C)cc2)o1	35µM*	10
Fc1ccc(CN2CCn3c(nnc3C3CCCNC3)C2)cc1 (centres undefined)	25µM*!	8
CNC(=O)c1cc(-c2ccncc2)cc2c1OCCN2Cc1cccnc1	i	-17
COCCN1C[C@H]2COc3ccccc3[C@H]2N(C(=O)c2ccccc2OC)CCC1=O	/	-6
C[C@@H]1C[C@@H]2O[C@H]2CCCCC(=O)Cc2cc(O)cc(O)c2C(=O)O1	i	/
COc1ccc(C(=O)Nc2cc(C3CCCC3)nn2C)cc1	/	-5
Cc1noc2c(NCCN3CCOCC3)cc(-c3ccsc3)nc12	i	-11
Cc1ccccc1-c1nc2cnccn2c1NCCC(=O)N(C)Cc1ccccc1	28µM*	6
CN(CC(=O)Nc1ccc(Cl)cc1)Cc1ncc(-c2ccc(F)cc2)o1	i	/
CCN(CC)C(=O)[C@@H]1C[C@H](N)CN1C(=O)c1cc2ccccc2n(C)c1=O	32µM*	1
SMILES	KDM5B inhibitor	IP6K1 inhibitor
COc1ccc(CCC(=O)N(C)C2CCc3nnc(C)n3CC2)cc1OC (centres undefined)	i	-8
Cn1ccc2c(C(=O)NCc3cccnc3)nc(-c3ccncc3)cc21	i	22
N#Cc1nc(C2CC2)oc1N1CCN(C(=O)c2cncc(Br)c2)CC1	i	/
Cc1cn2nc(C(=O)NCc3ccccc3)cc2c(N(C)Cc2ccccc2)n1	32µM*	-5
CCCCCNC(=O)CNC(=O)c1cccc(-c2ccsc2)c1	/	10
COc1ccc(-c2cc3c(ccn3C(C)C)c(C(=O)NCc3c(C)cc(C)[nH]c3=O)n2)cn1	?	-16
O=C(NCc1cccs1)c1ccc2nnc(-c3ccc(Cl)cc3)n2c1	/	7
CCC(NC(=O)c1cc(OC)ccc1OC1CCN(C(C)=O)CC1)c1ccc(F)cc1 (centres undefined)	28µM*	-6
COc1ccc(CC(=O)N2C[C@@H](CO)[C@@H]3Oc4ccccc4[C@@H]32)cc1	/	20
Cc1cc(-c2cc3c(nc2-c2ccccc2)nc(C(=O)NCCN(C)C)n3C)ccn1	i	3
CCCCCNC(=O)Cc1csc2nc(C)c(-c3cc(C)n(-c4ccccc4CC)n3)c(=O)n12	?	12
Cc1ccc2c(C(=O)NCc3ccccc3Cl)cc(NC(=O)C(C)C)cc2n1	14µM*	11
CO/N=C(\C)c1ccc(OCc2ccccc2)cc1	i	/
